Measured values: PubChem BioAssay AID1851 (National Center for Advancing Translational Sciences (NCATS), 2009)
Values joined by “and” are separate entries in the source; they are usually repeats but may differ in a detail not shown here. Equal entries are not always repeated. In all, about 16,000 compounds went through this assay and about 2,600 (16%) were called active. Roughly 20% stayed inconclusive and do not appear here. Not all results are given here. Unmarked numbers belong to inactive results. Calls follow the shape of the dose curve; as a rule, active = well fitted curve in the direction sought with a large enough effect; inconclusive = small, poorly fitted or top-dose-only effect, or effect the other way; inactive = no such curve, though single readings can be large or run the other way.

Biological target: Cytochrome P450 2D6 (Homo sapiens) (UniProt P10635)
Experiment: Cytochrome panel assay with activity outcomes
Settings: recombinant CYP, pro-luciferin dealkylation, luminescence, p450-cyp2d6; series mostly up to 57.1 µM; activity, negative = inhibition: at the top concentration
% is scaled to controls: 0 for no effect and ±100 for the full control effect.

Cytochrome P450 2D6 (Homo sapiens), sequence (P10635 whole entry, looked up): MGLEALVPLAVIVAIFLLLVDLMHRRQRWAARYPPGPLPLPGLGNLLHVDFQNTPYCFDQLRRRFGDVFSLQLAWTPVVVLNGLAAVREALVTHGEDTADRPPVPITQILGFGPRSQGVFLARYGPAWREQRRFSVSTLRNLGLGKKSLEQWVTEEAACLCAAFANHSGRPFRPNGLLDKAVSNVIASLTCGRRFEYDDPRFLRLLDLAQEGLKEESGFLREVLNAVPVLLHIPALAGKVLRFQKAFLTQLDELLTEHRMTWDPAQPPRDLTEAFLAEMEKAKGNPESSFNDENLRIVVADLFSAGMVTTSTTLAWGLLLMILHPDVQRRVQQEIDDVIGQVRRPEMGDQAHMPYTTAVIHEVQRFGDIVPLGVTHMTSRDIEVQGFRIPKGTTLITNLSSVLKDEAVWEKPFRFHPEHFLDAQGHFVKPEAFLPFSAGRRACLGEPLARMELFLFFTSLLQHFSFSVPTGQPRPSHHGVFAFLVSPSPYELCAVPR

Q: With `CCCc1cc(=O)oc2c(CN3CCOCC3)c(O)ccc12` as the molecule, how does the AC50 read?
A: 2240 nM (active)

Q: `Cc1ccnc(NCn2nnc3ccccc32)c1` was tested. Which “activity, negative = inhibition” value did it give?
A: -14.9%

Q: With `COCCNC(=O)CSc1nc2cc(OC)c(OC)cc2c(=O)n1Cc1ccco1` as the molecule, how does the “activity, negative = inhibition” value read?
A: -20.3%

Q: How did the “activity, negative = inhibition” value turn out when `CCc1ccc(OCC(=O)NC(=S)Nc2ccc(C)cc2C)c(Br)c1` was run?
A: 3.53%

Q: How did the “activity, negative = inhibition” value turn out when `CC1(C)Cc2c(sc3nc(-c4ccccc4)n(N)c(=O)c23)CO1` was run?
A: -5.96%

Q: With `COC(=O)Nc1nc2ccc(C(=O)c3cccs3)cc2[nH]1` as the molecule, how does the “activity, negative = inhibition” value read?
A: 0.0102%

Q: Which “activity, negative = inhibition” value does the source give for `CC1(C)CC(=O)C(C(C#Cc2ccccc2)C2=C(O)CC(C)(C)CC2=O)=C(O)C1` here?
A: -10.5%

Q: `CC(C)(C)c1ccc(C(=O)NCc2ccc(Cl)cc2)cc1` was tested. Which “activity, negative = inhibition” value did it give?
A: 23.5%

Q: How did the AC50 turn out when `c1ccc(C(c2ccccc2)N2CC3(CCNCC3)C2)cc1` was run?
A: 2510 nM (active)

Q: How did the “activity, negative = inhibition” value turn out when `CCOC(=O)c1sc(NC(=O)CSc2nc(C)cc(C)n2)c(C#N)c1C` was run?
A: -15.9%

Q: Which AC50 does the source give for `O=c1oc2c(CN3CCOCC3)c(O)ccc2c2ccccc12` here?
A: 2000 nM (active)

Q: With `O=C(O)c1nnsc1-c1csnn1` as the molecule, how does the activity, negative = inhibition read?
A: -6.92% [at 11.4 µM]

Q: For `c1ccc(C(c2ccccc2)N2CC[C@@]3(CCCNC3)C2)cc1`, which AC50 is on record?
A: 15800 nM (active)

Q: How did the “activity, negative = inhibition” value turn out when `Cc1ccc2c(c1)C1(SCCS1)C(=O)N2` was run?
A: -11.7%

Q: For `N#CC1=C(N)OC2=C(CC/C2=C\c2ccccc2)C1c1ccccc1` (stereo unspecified), which “activity, negative = inhibition” value is on record?
A: -7.69%

Q: Which “activity, negative = inhibition” value does the source give for `COc1ccc(-c2cn3c(C)c(C(=O)NCCN4CCOCC4)sc3n2)cc1` here?
A: 8.62%

Q: With `N#Cc1cccc(NC(=O)N2CCCC3(CCN(C(=O)c4csnn4)CC3)C2)c1` as the molecule, how does the “activity, negative = inhibition” value read?
A: -2.2%

Q: Which “activity, negative = inhibition” value does the source give for `Cc1cc(C)c(S(=O)(=O)N2CCN(c3ccc([N+](=O)[O-])c(NCC4CCCO4)c3)CC2)c(C)c1` (stereo unspecified) here?
A: -0.0104%

Q: For `CCOc1cc(/C=C2/NC(=O)N(CC(=O)Nc3cccc(C)c3)C2=O)ccc1OC`, which “activity, negative = inhibition” value is on record?
A: 27.9%

Q: With `COc1ccc(-n2c(=O)c(-c3cccs3)nc3cncnc32)cc1` as the molecule, how does the “activity, negative = inhibition” value read?
A: 0.751%

Q: For `Cc1ccc(NC(=O)c2ccc(NCC3CCCO3)c([N+](=O)[O-])c2)cc1Cl` (stereo unspecified), which “activity, negative = inhibition” value is on record?
A: -20.3%

Q: `COc1cc(Cn2cnnn2)ccc1O` was tested. Which “activity, negative = inhibition” value did it give?
A: -11.4%

Q: With `COc1ccc2nccc(SCC(=O)O)c2c1` as the molecule, how does the activity, negative = inhibition read?
A: -10.3% [at 11.4 µM]

Q: How did the activity, negative = inhibition turn out when `O=C(O)c1ccccc1NCn1c(=S)sc2ccccc21` was run?
A: -8.67% [at 11.4 µM]

Q: Which “activity, negative = inhibition” value does the source give for `O=c1c(Cc2ccccc2)c(O)nc2n1CCS2` here?
A: 16%

Q: For `C[C@H](O/N=C1/[C@H]2O[C@@H]2[C@@H](O)[C@H]2[C@H]1CCn1c(=O)n(-c3ccccc3)c(=O)n12)c1cn([C@H](CO)Cc2ccccc2)nn1`, which activity, negative = inhibition is on record?
A: -8.19% [at 11.4 µM] and 10.1% [at 11.4 µM]
